# The campaign covered roughly 310,000 compounds. About 14,000 (4.5%) showed an effect of 50% or more. Effects have a minus sign here. This is one part of a sample in which strong results are shown more often than they occur.
# Target: human ether-à-go-go-related gene (hERG) potassium channel (human, UniProt Q12809)
# Assay: primary screen, population patch clamp on CHO cells stably expressing hERG; higher = less effect of the substance
# 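Note: peak tail current of the secondary pulse compared with the same well before compound.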
# human ether-à-go-go-related gene (hERG) potassium channel, sequence (Q12809 whole entry, looked up): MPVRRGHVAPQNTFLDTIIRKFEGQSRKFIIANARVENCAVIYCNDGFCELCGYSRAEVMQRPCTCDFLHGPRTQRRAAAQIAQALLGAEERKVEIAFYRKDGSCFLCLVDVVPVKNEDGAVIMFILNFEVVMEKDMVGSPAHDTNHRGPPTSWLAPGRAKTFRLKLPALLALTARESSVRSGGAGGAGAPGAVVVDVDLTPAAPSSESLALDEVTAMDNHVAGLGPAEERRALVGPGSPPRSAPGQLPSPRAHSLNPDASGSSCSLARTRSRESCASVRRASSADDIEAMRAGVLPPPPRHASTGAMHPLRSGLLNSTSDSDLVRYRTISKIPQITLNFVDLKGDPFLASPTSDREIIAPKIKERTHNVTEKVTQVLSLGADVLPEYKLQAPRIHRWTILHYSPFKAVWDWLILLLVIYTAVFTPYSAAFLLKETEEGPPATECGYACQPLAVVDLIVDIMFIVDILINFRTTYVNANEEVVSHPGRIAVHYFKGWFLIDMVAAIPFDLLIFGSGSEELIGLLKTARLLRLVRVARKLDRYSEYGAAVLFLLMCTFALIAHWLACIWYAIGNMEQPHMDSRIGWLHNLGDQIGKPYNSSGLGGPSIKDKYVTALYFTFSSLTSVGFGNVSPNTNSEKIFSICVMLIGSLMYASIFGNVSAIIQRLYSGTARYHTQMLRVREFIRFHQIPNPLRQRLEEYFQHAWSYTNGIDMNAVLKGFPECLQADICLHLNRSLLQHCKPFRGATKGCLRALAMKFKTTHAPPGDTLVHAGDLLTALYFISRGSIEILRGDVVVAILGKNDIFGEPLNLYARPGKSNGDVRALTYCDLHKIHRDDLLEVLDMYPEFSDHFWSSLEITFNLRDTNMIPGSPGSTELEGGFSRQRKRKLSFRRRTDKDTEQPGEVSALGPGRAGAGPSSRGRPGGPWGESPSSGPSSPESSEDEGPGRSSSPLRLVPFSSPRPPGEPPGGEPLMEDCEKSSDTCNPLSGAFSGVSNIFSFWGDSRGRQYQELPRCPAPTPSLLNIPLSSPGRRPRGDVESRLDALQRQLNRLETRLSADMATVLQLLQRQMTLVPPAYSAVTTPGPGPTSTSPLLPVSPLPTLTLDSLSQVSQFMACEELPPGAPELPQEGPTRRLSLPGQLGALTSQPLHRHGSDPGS
row,Compound,"hERG current change (%, negative = inhibition) at 10uM [%]"
1,COc1ccc(N(CC(=O)NC(C)C)S(=O)(=O)c2ccc(NC(C)=O)cc2)cc1,2.29
2,Cc1ccc(CSc2nnc(-c3cccnc3)n2N)cc1,18
3,CC(C)(C)c1ccc(OCCN2CCCC2)cc1,-20.6
4,CCCC(=O)OC(C(=O)Nc1cc(C(F)(F)F)ccc1Cl)c1ccccc1 (stereo not shown),-9.58
5,CC(=O)c1ccccc1OCC(O)CN1CCN(C(c2ccccc2)c2ccccc2)CC1 (stereo not shown),-66.7
6,COc1ccc(CCN2C(=O)CSC2c2cccc([N+](=O)[O-])c2)cc1OC (stereo not shown),-3.39
7,CC1CCC(NC(=O)CNC(=O)c2cccs2)CC1 (stereo not shown),7.33
8,Cc1ccccc1N1CCN(Cc2cccc(C(=O)O)c2)CC1.Cl,1.27
9,Cc1ccc(-c2nnc(N(C)C(=O)c3ccncc3)s2)cn1,1.62
10,CCNC(=O)/C(=C/c1ccc2c(c1)OCO2)NC(=O)c1ccc(Br)cc1,-58.3
11,COc1ccccc1NC(=O)CSc1nnc(Cn2c(=O)sc3ccccc32)n1C,-44
12,CC(=O)NC1CC2CCCC(C1)N2Cc1ccc(C)cc1 (stereo not shown),-30.5
13,O=C(Cn1nc(-c2ccccc2F)ccc1=O)NCc1ccc2c(c1)OCO2,-36.9
14,COc1ccc(C(=O)Nc2c(N)nc(SCC(=O)N3CCCCCC3)[nH]c2=O)cc1OC,0.918
15,O=C(O)CSc1nnc(COc2cccc3ccccc23)n1Cc1ccccc1,21.3
16,Cc1ccc(C)c(N/C(N)=N/c2nc(C)cc(C)n2)c1,-34.2
17,CCCNC(=O)c1cc(C)no1,12.6
18,CCOC(=O)N1CCN(C(=O)C2CCCN(c3ncnc4c3nc3n4CCCCC3)C2)CC1 (stereo not shown),-22.9
19,CC(=O)C(Sc1ccc2nnc(-c3cccnc3)n2n1)C(C)=O,-2.29
20,NC[C@H]1O[C@H](O[C@H]2[C@H](O)[C@@H](O[C@H]3O[C@H](CO)[C@@H](O)[C@H](N)[C@H]3O)[C@H](N)C[C@@H]2N)[C@H](N)C[C@@H]1O.O=S(=O)(O)O,4.47
21,CCCCCC(=O)Nc1cccc(C2=NOC3(C2)C[C@H](C(N)=O)N(C(=O)CCCCC)C3)c1 (stereo partly shown),-70.7
22,O=[N+]([O-])c1ccc(N2CCN(c3ccccc3O)CC2)c(Cl)c1,9.9
23,CC(=O)N1CCN(CC(=O)Nc2ccccc2Sc2ccccc2)CC1,-59.5

row,Compound,"hERG current change (%, negative = inhibition) at 10uM [%]"
1,CCOC(=O)c1c(CN(C)C)n(-c2ccc(C)cc2)c2cc(Br)c(O)cc12,-35.8
2,O=C(CCNC(=O)c1ccc([N+](=O)[O-])cc1)Nc1ccc(N2CCOCC2)cc1N1CCOCC1,-4.63
3,Cc1cc(C)cc(N(C(=O)c2cc3ccccc3oc2=O)C2C=CS(=O)(=O)C2)c1 (stereo not shown),-55.4
4,O=[N+]([O-])c1ccc(N2CCCCCC2)c([N+](=O)[O-])c1,3.24
5,CC1(O)CCN2C(=O)CCc3cccc1c32 (stereo not shown),-9.44
6,O=C1OC(c2ccc(Br)cc2)=N/C1=C\N1CCCCC1,22
7,CCOC(=O)c1c(CN2CCC(C)CC2)n(C)c2cc(Br)c(OC)cc12,10.5
8,CCCC1(CCC)C(=O)NC(=NCc2ccccc2)NC1=O,12.7
9,CSc1ccc(CN2CCN(c3ccccc3C)CC2)cc1.O=C(O)C(=O)O,-54.5
10,CCCCCCCC[n+]1cccc2c3ccccc3ccc21.[I-],-84.3
11,Cc1cccc(-n2nnnc2SCC(=O)Nc2ccc(N3CCN(C)CC3)cc2)c1,-55
12,Cc1cccc(OCC(=O)O/N=C(\N)Cc2ccc([N+](=O)[O-])cc2)c1,-32.5
13,COc1ccc2cc1Oc1ccc(cc1)CC1c3c(cc(OC)c4c3Oc3cc5c(cc3O4)CCNC5C2)CCN1C (stereo not shown),0.681
14,O=C(CSc1nc(C(F)(F)F)cc(=O)[nH]1)N1CCCC1,19
15,CC(c1ccccc1)N1C(=O)/C(=C/c2ccncc2)SC1=S (stereo not shown),3.24
16,O=S(=O)(Nc1cccc(-n2cnnn2)c1)c1cccc(Cl)c1,16.2
17,C/C(=N\NC(=O)Cn1nc(C)cc1C)c1ccc([N+](=O)[O-])cc1,-17.6
18,Cc1ccc(N2CCN(CC(O)COc3ccc([N+](=O)[O-])cc3)CC2)cc1 (stereo not shown),-76.4
19,O=C(Nc1ncccn1)c1ccc([N+](=O)[O-])cc1[N+](=O)[O-],-7.61
20,COC(=O)c1[nH]c2ccc(Br)cc2c1NC(=O)C(C)N1CCN(C2CCCCC2)CC1 (stereo not shown),-78.2
21,OCCC1CN(C2CCN(c3ccccc3)CC2)CCN1Cc1ccc(F)c(F)c1 (stereo not shown),-71.2
22,Cc1ccc(NC(=O)CN2CCCCC2)c2c1CC(C)(C)O2,1.17
23,C=CCNc1nc(N2CCOCC2)c(C#N)c2c1CN(C)CC2,-14.1

# Reference: paper PMC4336329 (PLoS ONE, 2015)
